High-throughput results (PubChem BioAssay)
Rab9 prom act = activators of Rab9 promoter. actives 2.8% (n = 320,000). Huh7 Rab9 promoter-luciferase reporter, luminescence, 24 h. Potency, µM (titrated, usually from 9.22 µM), hits mostly activators. AID 485297; note: nearly all actives have a fitted effect of over 60% in size
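Huh7 reporter line, Rab9 promoter upstream of luciferase. Compound exposure 24 h at 37 °C in reduced-serum medium with 10% FBS. Read-out: luminescence.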
ELG1 genotox = induces genotoxicity in HEK293T cells with luciferase-tagged ELG1 | HEK293T ELG1-luciferase reporter, luminescence, 16 h | Potency, µM (highest dose often 46 µM), most hits filed as activators | actives 1.3% (n = 330,000); note: nearly all actives have a fitted effect of over 60% in size
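Cells (2,000/well) expressing the ELG1-luciferase fusion are dosed by pin tool and kept 16 hr at 37 °C, 5% CO2. Signal comes from ONE-Glo luciferase reagent after 30 min at room temperature.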
NPC1 prom act = activates the NPC1 promoter | Huh7 NPC1 promoter luciferase reporter, 24 h | Potency, µM (highest dose often 9.22 µM), usual class: activators | actives 2.4% (n = 320,000) | AID 485313; note: nearly all actives have a fitted effect of over 60% in size
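Cells: Huh7 expressing luciferase under the NPC1 promoter, 1500/well. Seeded 2 h, compound added, incubated 24 h at 37 °C. Luciferase reagent, 10 min ambient, then luminescence.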
ELG1 DNA repair = blocks ELG1-dependent DNA repair in HEK293T cells. HEK293T ELG1-luciferase reporter, luminescence, 16 h; DNA damage induced by 5-fluorouridine. actives 2.3% (n = 330,000). Potency, µM (top dose mostly 46.1 µM), most hits filed as inhibitors. AID 504467; note: nearly all actives have a fitted effect of over 55% in size
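DMSO vehicle served as the neutral condition. Each well held 2,000 cells given 5-fluorouridine plus compound; after 16 hr at 37 °C/5% CO2, ONE-Glo was added and luciferase measured 30 min later.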
FLuc modulator = firefly luciferase modulation, counter-screen for miR-21 project | purified FLuc, Km substrates, luminescence inhibition | Potency, µM (doses to about 57.5 µM), actives largely listed as inhibitors | actives 6.9% (n = 360,000) | AID 588342; note: nearly all actives have a fitted effect of over 55% in size
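Purified P. pyralis luciferase (10nM final) with 10uM D-luciferin and 10uM ATP (Km levels) in 50mM Tris acetate pH 7.5, 10mM Mg acetate, 0.01% Tween-20, 0.05% BSA; qHTS 6-point titration, ~60 µM downward; luminescence read.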
SMN2 splice up = SMN2 splice variant enhancement; HEK293 SMN2-luciferase splicing reporter, luminescence, 30-36 h; Potency, µM (highest dose often 46.1 µM), usual class: activators; actives 2.8% (n = 210,000); note: nearly all actives have a fitted effect of over 55% in size
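HEK293 cells carry an SMN2 […]–luciferase reporter in which exon 7 inclusion puts luciferase in frame. Cells were plated 10-12 h before compound addition, then incubated 30-36 h at 37C. ONE-Glo luminescence was read; sodium butyrate at 4.5 mM final served as control.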
ELG1 FLuc counter = luciferase inhibition in cell-free luciferin readout for ELG1 hits; actives 3% (n = 350); cell-free firefly luciferase luminescence counter-screen, ViewLux; Potency, µM (top dose mostly 46.1 µM), most hits filed as inhibitors; shares compounds with ELG1 DNA repair; AID 624247
ELG1-Luc inh = confirmation of human ELG1-dependent DNA repair inhibitors | actives 68% (n = 670) | HEK293T ELG1-luciferase levels, luminescence; cells co-treated with 5-fluorouridine | Potency, µM (top dose mostly 46.1 µM), actives largely listed as inhibitors | shares compounds with ELG1 DNA repair; note: nearly all actives have a fitted effect of over 55% in size
ELG1-Luc MMS = confirmation of human ELG1 repair inhibitors, MMS stimulated; shares compounds with ELG1 DNA repair; HEK293T luciferase-tagged ELG1 level, MMS stimulated; Potency, µM (top dose mostly 46.1 µM), most hits filed as inhibitors; actives 53% (n = 670); note: nearly all actives have a fitted effect of over 60% in size
ELG1 5-FU = confirmation of ELG1 repair inhibitors: viability with 5FU; shares compounds with ELG1 DNA repair; cell viability with 5-FU, ELG1-dependent repair; Potency, µM (titrated, usually from 46.1 µM), most hits filed as cytotoxic; 670 tested, under 10 active; AID 624250;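 note: ELG1-luc HEK293T cells cotreated with 5-fluorouridine at 10 µM final; viability measured 16 h after compound addition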
ELG1 MMS cell = confirmation of ELG1 repair inhibitors: viability with MMS. shares compounds with ELG1 DNA repair. Cell viability with MMS, ELG1-dependent DNA repair. Potency, µM (highest dose often 46.1 µM), usual class: cytotoxic. actives 33% (n = 670). AID 624251;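 note: ELG1-luc HEK293T cells co-treated with 10 µM MMS; viability read 16 h after compound addition; nearly all actives have a fitted effect of over 60% in size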
ELG1 unstim viab = unstimulated viability counter-screen for ELG1 repair hits; shares compounds with ELG1 DNA repair; cell viability counter-screen, unstimulated, luminescence; Potency, µM (series often up to 45.9 µM), usual class: cytotoxic; actives 8% (n = 900);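 note: compound exposure lasted 16 hours before reading; nearly all actives have a fitted effect of over 55% in size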
FLuc biochem = firefly luciferase inhibition counter-screen | shares compounds with ELG1 DNA repair | purified firefly luciferase, luminescence counter-screen | Potency, µM (series often up to 57.5 µM), actives largely listed as inhibitors | actives 10% (n = 350) | AID 624253
Hits are given with their value; 0 = inactive; ? = inconclusive; - = no result given. Hits are enriched below; roughly 9.3% of the tested compounds scored in any of these assays. Calls come from the whole dose curve; as a rule, active = well fitted curve in the direction sought with a large enough effect; inconclusive = small, poorly fitted or top-dose-only effect, or another doubt; inactive = no such curve, though single readings can be large; an effect the other way counts as inactive or inconclusive.

SMILES | Rab9 prom act | ELG1 genotox | NPC1 prom act | ELG1 DNA repair | FLuc modulator | SMN2 splice up | ELG1-Luc inh | ELG1-Luc MMS | ELG1 5-FU | ELG1 MMS cell | ELG1 unstim viab | others
CCn1c(SCC(=O)Nc2oc(-c3ccccc3)c(-c3ccccc3)c2C#N)nnc1-c1ccco1 | 0 | 0 | 0 | 0 | 0 | 0 | - | - | - | - | -
COC(=O)[C@@]1(Cc2ccc(F)cc2)[C@H]2c3cc(C(=O)N(C)C)n(Cc4cccc5ccccc45)c3C[C@H]2CN1C(=O)c1ccccc1 | - | - | - | - | - | 0 | - | - | - | - | -
CC(=O)Nc1ccc(SCC(=O)NC(=O)c2ccccc2Br)cc1 | 0 | 0 | 0 | 0 | 0 | - | - | - | - | - | -
CC(C)C[C@H](NC(=O)c1nc[nH]c1C(=O)NCCCCCNC(=O)OC(C)(C)C)C(=O)OC(C)(C)C | 0 | 0 | 0 | ? | 0 | - | - | - | - | - | -
CSc1ccc(C(=O)c2[nH]c(=O)[nH]c2C)cc1 | 0 | ? | 0 | ? | 0 | 0 | - | - | - | - | ? | ELG1 FLuc counter=0;FLuc biochem=?
CCC(=O)N1CCc2cc(Br)cc(S(=O)(=O)N3CCC(C(=O)NCCCOC(C)C)CC3)c21 | 0 | 0 | 0 | 1.6µM | 0 | 0 | 7.9µM | 0 | ? | 0 | 0
COc1cc(-c2noc(C)c2/C=C/c2cccc([N+](=O)[O-])c2)cc(OC)c1OC | 0 | 0 | 0 | 2.59µM | 0 | - | 1.99µM | 7.05µM | ? | ? | ?
COc1ccccc1NC(=O)CSc1nnc(-c2ccccc2)o1 | ? | 18µM | ? | ? | 0 | 14µM | - | - | - | - | ?
CCOC(=O)c1cc(-c2ccc([N+](=O)[O-])cc2)nc2c1c(=O)[nH]c(=O)n2Cc1ccccc1 | 0 | ? | 0 | 0 | 0 | - | - | - | - | - | 0 | ELG1 FLuc counter=0;FLuc biochem=0
COc1ccccc1CNC(=O)COc1ccc2c(c1)CCC2 | 0 | 0 | 0 | ? | 0 | 0 | - | - | - | - | -
Cn1ncc(Br)c1C(=O)Nc1ccc(Br)cn1 | 0 | 0 | 0 | 0 | 0 | 0 | - | - | - | - | -
CCN1CCN(S(=O)(=O)c2cc(OCC(=O)NC3CCCCC3)c(C)cc2Cl)CC1 | 0 | 0 | 0 | ? | 0 | - | 0 | 3.1µM | 0 | 2.5µM | ?
NC(=O)C1CCN(c2ccc(S(=O)(=O)N3CCC(Cc4ccccc4)CC3)cn2)CC1 | 0 | 0 | 0 | ? | 0 | 0 | 0 | 1.99µM | 0 | 2.5µM | ?
CCc1cccc(NC(=O)C2CCCN(c3ncnc4c3nc3n4CCCCC3)C2)c1 (stereo unspecified) | 0 | 0 | 0 | 18µM | 0 | - | 14µM | 22µM | 0 | 0 | ? | ELG1 FLuc counter=0;FLuc biochem=0
CCCCCCC1(C)NC(=S)N(c2ccccc2)N1 (stereo unspecified) | 0 | 0 | 0 | ? | 0 | 0 | 0 | 0 | 0 | 0 | ?
O=C(Cn1nc(-c2ccccc2)c2ccccc2c1=O)NN1CCOCC1 | 0 | 0 | 0 | 0 | 0 | - | - | - | - | - | -
